Assay [1] deals with Progesterone receptor (Homo sapiens) (UniProt P06401). Nature of the assay: qHTS assay to identify small molecule agonists of the progesterone receptor (PR) signaling pathway (AID 1346784; calls by dose curve; also: nearly all actives have a fitted effect of over 30% in size). The essentials:
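Compounds were tested for PR agonism in HEK 293T cells bearing a beta-lactamase gene under UAS control. Treatment lasted 16 hr at 37C; signal came from fluorescence of a FRET substrate.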

Assay [2] shares this target. The assay can be described thus: qHTS assay to identify small molecule antagonists of the progesterone receptor (PR) signaling pathway (AID 1346795; active = well fitted inhibition curve with a large enough effect in the signal ratio in the repeat runs, not every such curve was filed as active; the % refers to the signal ratio). Put shortly: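 In HEK293T cells bearing the PR-UAS-bla reporter, compound effects on promegestone-driven (1 nM) beta-lactamase expression are assessed after 16 hr using a fluorescent FRET substrate incubated 2 hr at room temperature.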
On the technique in general: Quantitative high-throughput screening tests each substance at several concentrations.

A short description of assay [3]: qHTS assay to identify small molecule antagonists of the progesterone receptor (PR) signaling pathway - cell viability counter screen (AID 1346798). Also: series mostly up to about 92 µM; nearly all actives have a fitted effect of over 50% in size. Put shortly: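 Following a 4 hr attachment, PR-UAS-bla HEK293T cells in charcoal-stripped FBS medium were exposed to compounds with R5020 for 16 hr; CellTiter-Glo was added and luminescence read after 30 min at room temperature.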

Assay [4] can be described thus: qHTS assay to identify small molecule agonists of the progesterone receptor (PR) signaling pathway - cell viability counter screen (AID 1346799; calls by dose curve; also: nearly all actives have a fitted effect of over 45% in size). Put shortly: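 Here, 3,000 PR-UAS-bla HEK293T cells per well were treated with compounds for 16 hr after a 6 hr preincubation at 37C and 5% CO2; cell viability is the CellTiter-Glo luminescence signal.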
The nature of assay [5]: qHTS assay to identify small molecule antagonists of the TGF-beta/Smad signaling pathway - cell viability counter screen (AID 1346824). Also: nearly all actives have a fitted effect of over 50% in size. The essentials: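 SBE-bla HEK 293T cells were plated overnight at 37 C, then given compounds in DMSO plus TGF-beta1 (added as 0.25 ng/mL solution) for 5 hr. After the bla read, CellTiter-Glo was added to the same wells and luminescence read after 30 min at room temperature.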

A short description of assay [6]: qHTS assay to identify small molecule agonists of the TGF-beta/Smad signaling pathway - cell viability counter screen (AID 1346829). Also: top concentration of the series differs between compounds; nearly all actives have a fitted effect of over 45% in size. Put shortly:
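In parallel with the Smad reporter read, viability of HEK 293T cells stably carrying SBE-bla is quantified by ATP luminescence following 5 hr compound treatment.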

The target of assay [7] is Thyrotropin-releasing hormone receptor (Homo sapiens) (UniProt P34981). The assay can be described thus: qHTS assay to identify small molecule agonists of the thyrotropin-releasing hormone receptor (TRHR) signaling pathway (AID 1346891; calls by dose curve; also: series mostly up to about 58 µM). Put shortly:
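Screening of agonists relied on calcium signalling in HEK293 cells expressing human TRHR: dye loading 2 h at 37 °C preceded compound addition and a 3-min fluorescence time course.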

Assay [8] in a line: Human pregnane X receptor (PXR) small molecule agonists, qHTS cell viability counter screen (AID 1346977). Also: nearly all actives have a fitted effect of over 50% in size. The essentials:
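Tox21 qHTS format; PXR-Luc HepG2, 2,000/well, charcoal-stripped FBS 5%. Cpd exposure 24hr. Read: CellTiter-Fluor fluorescence, multiplexed with luciferase.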

Assay [9] can be described thus: Caspase-3/7 induction in CHO-K1 cells by small molecules, qHTS cell viability counter screen (AID 1346979). Also: nearly all actives have a fitted effect of over 35% in size. Put shortly: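 CellTiter-Fluor viability check, qHTS format: wild-type CHO-K1, 16hr compound treatment, 1hr reagent incubation, fluorescence read.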
The nature of assay [10]: Caspase-3/7 induction in CHO-K1 cells by small molecules, qHTS assay (AID 1346980). Also: nearly all actives have a fitted effect of over 15% in size. The essentials: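 Wild-type cells were seeded at 1,500 per well and settled 5 hr at 37 C, 5% CO2, then exposed to DMSO-dissolved compounds for 17 hr. Caspase-Glo 3/7 reagent was added, and luminescence was read after 30min at room temperature.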
Assay [11] concerns the target Nuclear receptor subfamily 1 group I member 2 (Homo sapiens) (UniProt O75469). The assay can be described thus: Human pregnane X receptor (PXR) small molecule agonists, qHTS assay (AID 1346982). Also: nearly all actives have a fitted effect of over 35% in size. Put shortly:
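Cells: HepG2 stably carrying PXR-Luc. Medium held 5% charcoal-stripped FBS. Compounds in DMSO added after 5 hr plating, incubated 24 hr, then luminescence quantified with ONE-Glo.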

The target of assay [12] is Cytochrome P450 2D6 (Homo sapiens) (UniProt P10635). Nature of the assay: Cytochrome P450 Family 2 Subfamily D Member 6 (CYP2D6) small molecule antagonists: luciferase reporter qHTS assay (AID 1671196). Also: series mostly up to about 120 µM; nearly all actives have a fitted effect of over 50% in size. Put shortly: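 Enzyme and proluciferin substrate were first combined with test chemical for 10 min at room temperature. Adding NADPH regeneration solution started a 1 h reaction, stopped with luciferin detection reagent and read by luminescence 20 min later.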
In general terms: Reporter assays use an easily measured gene product as a stand-in for the process of interest.

Assay [13] deals with Cytochrome P450 2C19 (Homo sapiens) (UniProt P33261). The assay can be described thus: Cytochrome P450 Family 2 Subfamily C Member 19 (CYP2C19) small molecule antagonists: luciferase reporter qHTS assay (AID 1671197). Also: nearly all actives have a fitted effect of over 65% in size. Also: potency is read from the fitted curve at half-maximal effect. Put shortly:
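Compounds were tested on CYP2C19 activity via proluciferin conversion to luciferin. The 37C, 1 h reaction followed NADPH addition; detection reagent stopped it.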

The nature of assay [14]: qHTS assay to identify small molecule agonists of the TGF-beta/Smad signaling pathway (AID 1346859; active = well fitted activation curve with a large enough effect in the signal ratio in the repeat runs, not every such curve was filed as active; the % refers to the signal ratio; also: series mostly up to about 77 µM). Put shortly:
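Each well held 4,000 SBE-bla HEK 293T cells incubated overnight before compound addition; 5 hr later the cleavable FRET substrate went on for 2 hr at room temperature, and fluorescence was read at two emissions.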

Assay [15] concerns the target Thyrotropin-releasing hormone receptor (Homo sapiens) (UniProt P34981). Nature of the assay: qHTS assay to identify small molecule antagonists of the thyrotropin-releasing hormone receptor (TRHR) signaling pathway (AID 1346877; active = well fitted inhibition curve with a large enough effect in the repeat runs, not every such curve was filed as active; also: series mostly up to about 51 µM). The essentials:
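Antagonism is measured as suppression of the calcium response to 1 nM TRH in TRHR-HEK293 cells that have been dye-loaded for 2 h at 37 °C after overnight plating. Each compound is tested at 15 concentrations in triplicate.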

Assay [16] is described as follows: Caspase-3/7 induction in HepG2 cells by small molecules, qHTS assay (AID 1346978). Also: nearly all actives have a fitted effect of over 15% in size. The essentials: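 Wild-type HepG2 cells (2,000/well) were settled 5 h at 37 C, 5% CO2, then exposed to compounds in DMSO for 17 h. Caspase-3/7 activity was read by luminescence 30 min after adding Caspase-Glo 3/7 reagent at room temperature.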
Assay [17] in a line: Caspase-3/7 induction in HepG2 cells by small molecules, qHTS cell viability counter screen (AID 1346981). Also: series mostly up to about 92 µM; nearly all actives have a fitted effect of over 30% in size. Put shortly:
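Cell viability is measured as a cytotoxicity counter screen alongside the Caspase-Glo 3/7 readout in identical wells. Wild-type HepG2 cells are treated with test compounds for 16 hr at 37 C before CellTiter-Fluor addition and a 1-hr incubation.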

In assay [18] the target is Nuclear receptor subfamily 1 group I member 2 (Rattus norvegicus) (UniProt Q9R1A7). Nature of the assay: Rat pregnane X receptor (rPXR) activation by small molecules, qHTS assay (AID 1346983). Also: nearly all actives have a fitted effect of over 20% in size. The settings on record: rPXR luciferase reporter cells, One-Glo luminescence, 24 h; stronger effect = higher value. Put shortly: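 Cell-based rPXR luciferase reporter assay, 2,000 cells per well, rested 5hr at 37 C before compound addition in DMSO, then 24 hr at 37 C. One-Glo reagent was added and luminescence read after 30 min at room temperature.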

Structures are written as SMILES. Values without a mark were called inactive. Inconclusive results are not listed. Activity calls are given as the source filed them. Unless noted, calls follow the shape of the dose curve; as a rule, active = well fitted curve in the direction sought with a large enough effect in the repeat runs; inconclusive = weak or mixed curves; inactive = no such curve, though single readings can be large; an effect the other way counts as inactive or inconclusive.
% is scaled to controls: 0 for no effect and ±100 for the full control effect.

Sequence of Progesterone receptor (Homo sapiens) (P06401 whole entry, looked up): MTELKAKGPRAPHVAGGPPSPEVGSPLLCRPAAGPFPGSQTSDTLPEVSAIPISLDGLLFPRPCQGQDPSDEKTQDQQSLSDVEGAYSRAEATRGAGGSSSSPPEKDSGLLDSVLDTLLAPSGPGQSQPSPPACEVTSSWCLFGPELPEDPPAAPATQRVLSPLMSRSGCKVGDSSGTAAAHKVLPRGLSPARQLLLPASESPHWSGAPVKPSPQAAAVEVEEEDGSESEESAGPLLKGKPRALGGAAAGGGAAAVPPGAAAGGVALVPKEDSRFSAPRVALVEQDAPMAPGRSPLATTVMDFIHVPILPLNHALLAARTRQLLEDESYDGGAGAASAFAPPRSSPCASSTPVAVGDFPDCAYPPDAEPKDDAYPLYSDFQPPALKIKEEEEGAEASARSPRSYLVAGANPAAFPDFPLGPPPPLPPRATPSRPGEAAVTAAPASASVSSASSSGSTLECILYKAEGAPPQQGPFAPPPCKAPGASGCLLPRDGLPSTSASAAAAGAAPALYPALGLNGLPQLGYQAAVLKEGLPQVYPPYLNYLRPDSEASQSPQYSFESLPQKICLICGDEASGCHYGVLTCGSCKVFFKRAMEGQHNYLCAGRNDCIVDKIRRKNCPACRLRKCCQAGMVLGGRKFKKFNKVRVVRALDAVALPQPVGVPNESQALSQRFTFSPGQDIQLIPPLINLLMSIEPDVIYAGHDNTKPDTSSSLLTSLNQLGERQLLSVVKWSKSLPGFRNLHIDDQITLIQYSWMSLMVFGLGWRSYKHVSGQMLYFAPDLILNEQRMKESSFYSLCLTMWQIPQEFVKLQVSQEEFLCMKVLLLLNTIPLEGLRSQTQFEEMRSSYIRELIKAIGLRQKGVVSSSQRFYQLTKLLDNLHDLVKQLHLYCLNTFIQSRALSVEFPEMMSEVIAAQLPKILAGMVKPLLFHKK
Sequence of Nuclear receptor subfamily 1 group I member 2 (Homo sapiens) (O75469 whole entry, looked up): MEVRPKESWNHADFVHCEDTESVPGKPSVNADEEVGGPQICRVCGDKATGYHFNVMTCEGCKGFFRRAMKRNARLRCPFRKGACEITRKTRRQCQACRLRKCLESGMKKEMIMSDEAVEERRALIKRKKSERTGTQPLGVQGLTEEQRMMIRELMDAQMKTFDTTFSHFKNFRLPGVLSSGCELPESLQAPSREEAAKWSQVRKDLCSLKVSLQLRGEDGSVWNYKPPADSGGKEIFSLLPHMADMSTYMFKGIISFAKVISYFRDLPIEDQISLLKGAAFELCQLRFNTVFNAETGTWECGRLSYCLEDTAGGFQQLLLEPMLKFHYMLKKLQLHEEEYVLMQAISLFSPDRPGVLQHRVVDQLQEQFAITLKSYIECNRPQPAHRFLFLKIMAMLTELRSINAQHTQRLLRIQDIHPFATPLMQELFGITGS
Sequence of Cytochrome P450 2C19 (Homo sapiens) (P33261 whole entry, looked up): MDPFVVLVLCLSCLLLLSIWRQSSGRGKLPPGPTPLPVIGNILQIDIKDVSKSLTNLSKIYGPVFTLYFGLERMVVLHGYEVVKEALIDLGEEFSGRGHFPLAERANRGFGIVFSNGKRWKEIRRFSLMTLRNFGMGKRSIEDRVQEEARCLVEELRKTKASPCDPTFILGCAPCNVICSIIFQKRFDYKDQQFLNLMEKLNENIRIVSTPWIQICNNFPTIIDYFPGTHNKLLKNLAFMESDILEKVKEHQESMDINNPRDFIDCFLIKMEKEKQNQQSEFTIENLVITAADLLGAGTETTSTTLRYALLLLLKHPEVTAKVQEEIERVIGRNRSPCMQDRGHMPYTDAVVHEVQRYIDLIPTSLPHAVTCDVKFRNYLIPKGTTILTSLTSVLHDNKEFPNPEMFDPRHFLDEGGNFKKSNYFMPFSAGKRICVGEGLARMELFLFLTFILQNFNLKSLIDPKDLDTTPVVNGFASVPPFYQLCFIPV
Sequence of Thyrotropin-releasing hormone receptor (Homo sapiens) (P34981 whole entry, looked up): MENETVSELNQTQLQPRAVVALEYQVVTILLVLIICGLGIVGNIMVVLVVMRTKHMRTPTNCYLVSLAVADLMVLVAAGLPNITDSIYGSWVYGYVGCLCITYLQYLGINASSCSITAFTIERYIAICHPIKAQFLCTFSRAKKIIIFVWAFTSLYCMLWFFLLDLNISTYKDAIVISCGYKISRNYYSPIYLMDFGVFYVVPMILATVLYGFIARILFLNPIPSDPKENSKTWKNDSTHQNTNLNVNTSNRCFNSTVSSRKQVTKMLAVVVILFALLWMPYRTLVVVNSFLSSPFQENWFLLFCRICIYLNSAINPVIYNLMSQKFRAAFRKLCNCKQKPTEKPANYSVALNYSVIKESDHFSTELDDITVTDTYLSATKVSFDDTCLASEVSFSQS
Sequence of Cytochrome P450 2D6 (Homo sapiens) (P10635 whole entry, looked up): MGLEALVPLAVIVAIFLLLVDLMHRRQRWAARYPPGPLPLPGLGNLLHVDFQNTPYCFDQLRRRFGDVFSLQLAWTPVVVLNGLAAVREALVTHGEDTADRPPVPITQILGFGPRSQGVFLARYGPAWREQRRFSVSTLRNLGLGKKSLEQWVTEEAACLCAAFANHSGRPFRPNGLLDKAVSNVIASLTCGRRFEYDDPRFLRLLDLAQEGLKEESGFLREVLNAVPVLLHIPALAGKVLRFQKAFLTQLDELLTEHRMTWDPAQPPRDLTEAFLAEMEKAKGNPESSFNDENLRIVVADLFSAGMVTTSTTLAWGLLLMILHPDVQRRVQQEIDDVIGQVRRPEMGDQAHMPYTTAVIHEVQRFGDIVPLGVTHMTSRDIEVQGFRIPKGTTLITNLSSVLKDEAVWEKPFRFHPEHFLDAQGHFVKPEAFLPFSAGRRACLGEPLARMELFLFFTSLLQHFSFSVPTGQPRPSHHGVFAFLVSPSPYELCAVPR
Sequence of Nuclear receptor subfamily 1 group I member 2 (Rattus norvegicus) (Q9R1A7 whole entry, looked up): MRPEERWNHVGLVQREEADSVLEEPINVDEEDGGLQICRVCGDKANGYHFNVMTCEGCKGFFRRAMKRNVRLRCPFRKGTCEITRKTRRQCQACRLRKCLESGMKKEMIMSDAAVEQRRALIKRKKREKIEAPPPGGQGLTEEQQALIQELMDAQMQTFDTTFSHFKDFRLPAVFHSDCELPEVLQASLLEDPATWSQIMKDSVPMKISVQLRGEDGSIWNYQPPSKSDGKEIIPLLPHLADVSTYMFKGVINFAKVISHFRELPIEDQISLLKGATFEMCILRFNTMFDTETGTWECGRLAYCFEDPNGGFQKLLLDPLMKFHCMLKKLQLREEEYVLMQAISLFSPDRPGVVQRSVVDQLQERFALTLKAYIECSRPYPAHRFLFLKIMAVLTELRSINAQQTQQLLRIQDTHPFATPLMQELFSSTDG

As to `CCCCCCCCCCCCCC`, the Potency result in assay [1], in [2], in assay [3], in assay [4], in assay [8] and in assay [9] was “inactive” throughout. Further, the Potency result in [11], in [12] and in [13] was “inactive” throughout. Also, the molecule was classed as inactive in assay [5], in assay [6], in [7] and in assay [10].
Regarding `CC(C)=O`, the Potency result in assay [1], in [2], in assay [3], in assay [4], in [8] and in [16] was “inactive” throughout. Moreover, the Potency result in assay [9], in assay [17] and in [13] was “inactive” throughout. The molecule was classed as inactive in assay [6], in assay [14], in [15], in assay [7] and in assay [10]. The max activation in [18] was -0.452%.
As to `CC(C)OC(=O)CCCCC(=O)OC(C)C`, the Potency entry in [1], in assay [2], in [3], in assay [4], in assay [8] and in assay [16] was “inactive” in each case. The Potency result in assay [9], in assay [17], in assay [11] and in [13] was “inactive” throughout. In addition, the outcome in assay [6], in [14], in assay [15], in [7] and in assay [10] was inactive.
Turning to `CC(C)CC(C)CC(C)CC(C)COC(=O)c1ccccc1C(=O)OCC(C)CC(C)CC(C)CC(C)C` (stereo unspecified), the Potency entry in assay [1], in assay [2], in assay [3], in assay [4], in assay [8] and in assay [16] was “inactive” each time. The Potency result in assay [17] and in assay [11] was “inactive” in each case. Also, the result in assay [6], in assay [14], in assay [15] and in assay [10] was inactive. The Potency in [13] was 65.9 µM (active).
In the case of `O=P(O)(O)OP(=O)(O)O`, the Potency entry in assay [1], in assay [2], in [3], in [4], in assay [8] and in assay [16] was “inactive” each time. Further, the Potency entry in [9] and in assay [17] was “inactive” in each case. Also, the call in assay [6], in assay [15], in assay [7] and in assay [10] was inactive. The max activation in [18] is 1.84%.
For `Oc1ccccc1-c1nnco1`, the Potency result in assay [1], in assay [2], in [3], in [4], in assay [8] and in [16] was “inactive” in each case. Moreover, the Potency result in assay [9], in assay [17], in [11], in assay [12] and in assay [13] was “inactive” each time. Moreover, the result in assay [6], in [14], in assay [15] and in [10] was inactive.
For the molecule `ClCCCl`, the Potency result in assay [1], in [2], in assay [3], in assay [4], in assay [8] and in assay [16] was “inactive” each time. The Potency entry in assay [17], in assay [11] and in assay [13] was “inactive” throughout. Moreover, the call in assay [6], in assay [14], in assay [15], in assay [7] and in assay [10] was inactive.
In the case of `C=C(C)C(=O)OCC(C)(C)COC(=O)C(=C)C`, the Potency entry in [1], in assay [2], in [3], in [4], in assay [8] and in assay [16] was “inactive” each time. Further, the Potency entry in [9], in [17] and in assay [13] was “inactive” each time. The outcome in assay [6], in [15], in assay [7] and in assay [10] was inactive.

Source of the values: PubChem BioAssay (Tox21).
